These results are taken from PubChem BioAssay AID1209 (Sanford-Burnham Center for Chemical Genomics, 2008).

Out of some 190,000 compounds screened, about 810 (0.43%) were called active. The full list was thinned out, with actives kept by preference. Values without a mark were called inactive. No stated cut-off is given here; in the data, active means inhibition above about 50%; inactive means the rest.

The target of the experiment is Mannose-6-phosphate isomerase (Homo sapiens) (UniProt P34949). Nature of the experiment: MPI enzyme activity inhibition – biochemical, fluorescence intensity, coupled assay, primary screen (AID 1209).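 Further: plate controls were DMSO vehicle for no effect and wells lacking substrate for full effect.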 The conditions noted are these: purified PMI enzyme, at 20 µM, stronger effect = higher value.
Mannose-6-phosphate isomerase (Homo sapiens), sequence (P34949 whole entry, looked up): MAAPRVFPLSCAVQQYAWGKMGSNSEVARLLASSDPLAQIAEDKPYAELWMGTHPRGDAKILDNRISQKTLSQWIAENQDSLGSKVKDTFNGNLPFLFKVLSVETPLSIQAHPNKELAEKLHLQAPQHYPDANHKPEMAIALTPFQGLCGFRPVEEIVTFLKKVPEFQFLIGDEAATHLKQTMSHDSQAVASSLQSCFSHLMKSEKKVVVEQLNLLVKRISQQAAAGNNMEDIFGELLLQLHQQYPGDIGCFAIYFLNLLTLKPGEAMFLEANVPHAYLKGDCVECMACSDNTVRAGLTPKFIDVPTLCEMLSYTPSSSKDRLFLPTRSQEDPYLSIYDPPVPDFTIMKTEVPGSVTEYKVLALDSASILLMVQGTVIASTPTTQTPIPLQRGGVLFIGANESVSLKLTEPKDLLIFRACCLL
As a reminder, the inhibition is the relative decrease from the control value, in per cent. For the compound `CN(C)c1cc(N/N=C/c2ccc(Cl)cc2)nc(N(C)C)n1`, the inhibition was 67.4% (active).

As to `O=C(CSc1ccc([N+](=O)[O-])cc1)Nc1cccc(S(=O)(=O)Nc2ccccc2F)c1`, the inhibition was 62.2% (active). In the case of `O=C(O)C1Sc2[nH]c(=O)sc2C2c3cc(Cl)ccc3OC(=O)C12` (configuration not stated) it was 50.4% (active); in that of `COc1ccc(/C=N/NC(=O)c2nn(-c3ccc(Cl)cc3)c(=O)c3c(N)scc23)cc1`, 50.7% (active). In the case of `CCc1nc(N=Nc2c(O)[nH]c3ccccc23)c2c3c(sc2n1)CCC3` it was -5.7%. For the compound `Cc1cc([N+](=O)[O-])nn1CCCC(=O)NCc1ccc(F)cc1`, the inhibition is -9.8%. For the compound `Cc1ccc(NC(=O)c2sc(=S)n(-c3cc(C)ccc3F)c2N)cc1`, the inhibition is 1.4%. Turning to `Cc1ccccc1Cn1c(=O)sc2ccccc2c1=O`, the inhibition was 6%. With `COc1ccccc1NS(=O)(=O)c1cc(NC(=O)C2CCCC2)ccc1N1CCOCC1`, the inhibition was 55.7% (active). The value for `COc1ccc2nc(C(C)O)[nH]c2c1` (configuration not stated) was 5.1%; that for `COc1ccc(C(=O)Nc2nc3c(s2)Cc2cc(OC)ccc2-3)cc1` was -2.4%; that for `CCCCn1c(-c2ccco2)n[nH]c1=S` was 5.8%. In the case of `Cc1cc(-c2nsc(=O)o2)c(S(C)(=O)=O)s1` it was 53.2% (active); in that of `Cn1c(SCC(=O)NCC2CCCO2)nnc1-c1ccc(S(=O)(=O)N2CCCC2)cc1` (configuration not stated), -1.5%. For the compound `O=C(Nc1cccc(O)c1)c1noc2c1CCCCC2`, the inhibition is -1.4%. The value for `Cc1cc2cc(C)c3nnc(SCC(=O)N4CCCc5ccccc54)n3c2cc1C` was 12.3%; that for `O=C(O)CCn1cc(/C=C2\SC(=S)NC2=O)c(-c2ccccc2)n1` was -4.7%. Consider `O=c1cc(-c2ccccc2Cl)oc2cccc(O)c12`, for which the inhibition is -9.9%. In the case of `C=CC[n+]1ccc(/C=C2\C=Cc3cc(C)ccc3N2CC)c2ccccc21` it was 64.5% (active); in that of `COc1ccc(OC)c(C(=O)COC(=O)c2cc(C)oc2C)c1`, -24.4%.

Regarding `CC(C)CC(C(=O)NC1CCCC1)N(Cc1cccs1)C(=O)c1snc(C(N)=O)c1N` (configuration not stated), the inhibition is 13%. For the compound `Cc1cc(NC(=O)C23CC4CC(C2)CC(n2cnc([N+](=O)[O-])n2)(C4)C3)no1`, the inhibition is 2.7%. For the compound `CS(=O)(=O)N1CCN(c2ccc(NC(=O)CSc3nnc(-c4ccco4)o3)cc2)CC1`, the inhibition is -8.2%.

Regarding `COc1ccc(C(=O)OCC[N+]2(C)CCCCC2)cc1`, the inhibition was 4.5%.

On to `O=C(c1cn[nH]c1)c1cc(F)ccc1O`, for which the inhibition is 12.2%. Consider `Cc1cc(NC(=O)c2cc(-c3ccccc3)on2)n(-c2ccccc2)n1`, for which the inhibition is 0.3%.

With `Cc1cc(=O)c2ccccc2s1`, the inhibition was -2.5%. The value for `CCCCCC(=O)Nc1ccc2ccccc2c1` was 16.7%; that for `COc1ccc(-c2ccc(C(=O)O)o2)c([N+](=O)[O-])c1` was 73.7% (active); that for `CCc1ccc(NC(=S)Nc2cccc3cnccc23)cc1` was 40.2%. The value for `C=C(C)CN(CC)c1nc(N)c2c(N)nc3c(c2c1C#N)CC(=O)N3C12CC3CC(CC(C3)C1)C2` was 2.4%. The value for `CCN(CCn1cccn1)C(=O)c1cc(COc2c(F)cccc2F)on1` was 5.3%.

Take `CCOc1cc2c(C#N)c(N3CCCCC3)nc(N)c2c(N)n1`: the inhibition is 62.4% (active). `CC1CCN(C(=O)c2ccc(SCc3ccccc3F)c([N+](=O)[O-])c2)CC1`: the inhibition is 20%. For the compound `CC(C)CCCNc1nc(N2CCOCC2)nc(N2CCOCC2)n1`, the inhibition was 3.3%.

As for `O=C(CCCN1C(=O)/C(=C/c2ccccc2)SC1=S)Nc1cccc(O)c1`, the inhibition was 13%. As to `CC(C)NC(=O)COc1nncc2ccccc12`, the inhibition is 15.9%. In the case of `CCn1c(N)c(C(=O)N2CCOCC2)sc1=S` it was 8.6%; in that of `COc1ccc(C(=O)Nc2sc3c(c2C#N)CCN(C(C)=O)C3)cc1`, 5.9%; in that of `O=C(CCN1CCN(c2ccccc2F)CC1)c1ccc(Br)cc1`, 59.8% (active). In the case of `O=C(O)c1ccc(-c2nc(-c3ccccc3)cs2)cc1` it was -11.3%; in that of `CCn1c(SCC(=O)N2CCCC2)nc2c(c1=O)SC(C)C2` (configuration not stated), 0.5%.

As for `Cc1cc(SCC(=O)N/N=C/c2ccc(O)c(O)c2)c(C)cc1Br`, the inhibition was 18%. Regarding `Cc1oc2c(c1C(=O)O)C(=O)c1ccccc1C2=O`, the inhibition is -55.2%. Consider `O=C(COc1ccc(C(=O)NCCc2ccccc2)cc1)Nc1ccccc1`, for which the inhibition was 9.8%. In the case of `CCCC(=O)Nc1cc(OC)c(OC)cc1C(=O)O`, the inhibition is 6.8%.

With `Cc1nc2c(C(=O)NCc3ccccc3)c[nH]n2c(=O)c1Cl`, the inhibition is 12.3%. In the case of `CCOCCCNC(=O)c1ccc(N2CCOCC2)c(NS(=O)(=O)c2ccc(OC)cc2)c1` it was -1.6%. With `Cc1cc2nn(-c3cccc4ccccc34)nc2cc1NC(=O)c1cccs1`, the inhibition is 12.3%. In the case of `Oc1ccc(COCc2ccccc2)c2cccnc12` it was 46.1%. In the case of `Cc1ccc(S(=O)(=O)O/N=C2\CCCc3ccccc32)cc1` it was 9.6%; in that of `CC(C)C(=O)Nc1cccc(C(=O)N2CCCCC2C)c1` (configuration not stated), 15.5%; in that of `CC(C)N(C(=O)Nc1ccc2nccnc2c1)C(C)C`, 65.4% (active). The value for `O=S(=O)(NCCSCc1c(Cl)cccc1Cl)c1ccc2c(c1)OCCO2` was 2.4%; that for `O=[N+]([O-])c1ccc(N/N=C/c2cccc(O)c2O)c(S(=O)(=O)N2CCOCC2)c1` was 16.7%; that for `COc1ccccc1NS(=O)(=O)c1cc(NC(C)=O)ccc1N1CCCCC1` was 52.7% (active). Consider `CCC(=O)NC(=S)Nc1ccc(NC(=O)COc2ccc(Cl)c(C)c2)cc1`, for which the inhibition is 62.3% (active). In the case of `CNCCCNC(=O)c1ccc(/C=N/O)nc1` it was -9.8%; in that of `COc1ccc(-c2csc(NC(=O)c3cc(=O)c4ccccc4o3)n2)cc1OC`, -9.2%; in that of `COc1ccc(NC(=O)Nc2ccccc2SC)c(OC)c1`, 16.5%. The value for `COc1cc(/C=N/Nc2nc(C)nc3c2cnn3-c2ccccc2)ccc1O` was 6.9%; that for `COc1ccc(-c2csc(Nc3ccc(C)cn3)n2)cc1OC` was 7.7%; that for `CCN1CCCC1CNC(=O)CSc1cc(=O)n(C)c2cc(Cl)ccc12` (configuration not stated) was -0.3%.

For `Cc1nnc(NC(=O)c2ccc3ccccc3n2)s1`, the inhibition is -23.8%. `Cc1ccc(S(=O)(=O)NCCOc2nc(N(C)C)nc(N3CCOCC3)n2)cc1`: the inhibition is 16.3%. In the case of `COc1cccc(NC(=S)Nc2cccnc2)c1` it was 10.6%. Consider `Cc1ccc(NC(=O)C2CCN(S(=O)(=O)c3c(C)noc3/C=C/c3ccco3)CC2)nc1`, for which the inhibition was 9.1%.
